High-throughput results as filed in PubChem.
Hits are enriched below; roughly 21% of the tested compounds scored in any of these assays.
Gal4-VP16 FLuc: VP16 counterscreen qHTS for inhibitors of ROR gamma transcriptional activity | Drosophila S2 Gal4-VP16 UAS-luciferase, luminescence, 20 h | Potency, µM (titrated, usually from 53.6 µM), without a hit: top-dose activity, negative = inhibition, usual class: inhibitors | 3.5% of 310,000 active | AID 2546, 2010;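 also: Gal4-VP16 expression switched on by copper sulfate through the metallothionein promoter; potency is read from the fitted curve at half-maximal effect; nearly all actives have a fitted effect of over 50% in size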
TDP1 cell noCPT: qHTS for Inhibitors of human tyrosyl-DNA phosphodiesterase 1 (TDP1): qHTS in cells in absence of CPT; DT40 Tdp1-/- hTDP1 cells, no CPT, ATP luminescence, 48 h; 15% of 420,000 active; AID 686978, 2013; Potency, µM (top dose mostly 46.2 µM), without a hit: top-dose activity change, negative = growth inhibition, most hits filed as inhibitors; also: potency is read from the fitted curve at half-maximal effect; nearly all actives have a fitted effect of over 55% in size
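Seeded 400 DT40-hTDP1 cells/well (vehicle DMSO, no 20 nM CPT); pinned compounds; ≥48 hr at 37 °C; CellTiter-Glo luminescence as viability measure.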
IL-1B inflam inh: qHTS for Inhibitors of Inflammasome Signaling: IL-1-beta AlphaLISA Primary Screen. THP-1 LPS/ATP IL-1B secretion, AlphaLISA, 16 h; hits give low values. activity change, % at 57.5 µM. 4.7% of 360,000 active; in the data active = activity change below about -50%; inconclusive = mostly about -30% to -49%
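Secreted IL-1B measured by AlphaLISA bead assay after 16 h compound exposure of THP-1 cells; compounds (final up to 57.5 uM) added 1 h before LPS (250 ng/mL) and ATP (1.25 mM) stimulation; lower signal means less secretion.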
RORg inh: qHTS for inhibitors of ROR gamma transcriptional activity | 5.4% of 310,000 active | Drosophila S2 Gal4-RORgamma UAS-luciferase reporter, 20 h | AID 2551, 2010 | Potency, µM (highest dose often 53.6 µM), for the others: at the top dose activity change, negative = inhibition, usual class: inhibitors; also: potency is read from the fitted curve at half-maximal effect; nearly all actives have a fitted effect of over 60% in size
Target sequence (P51450 whole entry, looked up, the tested form may be a part): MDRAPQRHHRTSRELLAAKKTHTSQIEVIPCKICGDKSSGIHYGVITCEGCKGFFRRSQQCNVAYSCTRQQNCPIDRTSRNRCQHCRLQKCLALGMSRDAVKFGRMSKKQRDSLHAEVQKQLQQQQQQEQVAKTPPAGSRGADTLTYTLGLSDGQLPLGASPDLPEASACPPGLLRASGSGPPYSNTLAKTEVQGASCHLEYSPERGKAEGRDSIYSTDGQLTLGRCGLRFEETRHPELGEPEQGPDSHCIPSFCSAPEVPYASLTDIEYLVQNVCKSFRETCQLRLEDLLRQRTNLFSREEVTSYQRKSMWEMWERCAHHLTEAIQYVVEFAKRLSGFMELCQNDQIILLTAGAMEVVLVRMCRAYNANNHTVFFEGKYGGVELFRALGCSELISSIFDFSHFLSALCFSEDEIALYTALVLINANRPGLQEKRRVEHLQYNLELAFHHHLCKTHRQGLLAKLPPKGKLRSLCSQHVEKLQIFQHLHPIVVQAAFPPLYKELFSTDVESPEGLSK
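Luciferase reporter read in Schneider cells carrying Gal4-RORγ (mouse) and UAS-Photinus luciferase; cells given compound 1 h before 700 uM copper sulfate induction, then incubated 20 h at ambient temperature.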
ELG1 repair inh: qHTS screen for small molecules that inhibit ELG1-dependent DNA repair in human embryonic kidney (HEK293T) cells expressing luciferase-tagged ELG1; Potency, µM (doses to about 46.1 µM), inactives show at the top dose activity change, negative = inhibition, actives largely listed as inhibitors; HEK293T ELG1-luciferase reporter, luminescence, 16 h; DNA damage induced by 5-fluorouridine; 2.3% of 330,000 active; also: potency is read from the fitted curve at half-maximal effect; nearly all actives have a fitted effect of over 55% in size
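Step one: seed 2,000 cells per well. Step two: pin-transfer compound or DMSO alongside 5-fluorouridine. Step three: incubate 16 hr, 37 °C, 5% CO2. Step four: add ONE-Glo, wait 30 min, read luminescence.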
TDP1 cell CPT: qHTS for Inhibitors of human tyrosyl-DNA phosphodiesterase 1 (TDP1): qHTS in cells in presence of CPT. Potency, µM (series often up to 46.2 µM), without a hit: at the highest dose activity change, negative = growth inhibition, most hits filed as inhibitors. chicken DT40 Tdp1-/-;hTDP1 cells + 20 nM CPT, ATP luminescence, 48 h. 12% of 420,000 active; also: potency is read from the fitted curve at half-maximal effect; nearly all actives have a fitted effect of over 55% in size
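Chicken DT40 Tdp1-/- cells complemented with human TDP1, 400 cells/well, exposed to compounds plus 20 nM camptothecin for at least 48 h at 37 C; viability read as ATP content by CellTiter-Glo luminescence.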
Starred values were filed as active, the others as inactive; ? = inconclusive; . = no result shown; [ ] = dose if it differs, or a comment. Unless noted, calls follow the shape of the dose curve; as a rule, active = well fitted curve in the direction sought with a large enough effect; inconclusive = small, poorly fitted or top-dose-only effect, or another doubt; inactive = no such curve, though single readings can be large; an effect the other way counts as inactive or inconclusive. % is scaled to controls: 0 for no effect and ±100 for the full control effect.

SMILES	Gal4-VP16 FLuc	TDP1 cell noCPT	IL-1B inflam inh	RORg inh	ELG1 repair inh	TDP1 cell CPT
O=C(NC(NCc1ccccc1)C(Cl)(Cl)Cl)c1cccnc1 (stereo not drawn)	0%	-18%	15	11%	-5%	-13%
CC1=C(C(=O)NCc2ccc(Cl)cc2)C2(CCCCCC2)OC1=O	.	-29%	.	.	.	?
COc1ccc(-c2c(N)nnc3c2[nH]c2ccccc23)cc1OC	-11%	21µM*	-64*	-3%	-11%	?
COC1CCN(Cc2cn(Cc3ccccc3)nc2-c2cc3ccccc3o2)CC1	-13%	26µM*	?	-2%	21µM*	?
CCCCN(C)CCNC(=O)c1c2c(nc3ccccc13)C(=O)N(C1CCCCC1)C2	.	-28%	.	.	.	-21%
CCCCN(C)c1c(C)nc2ccc(C(=O)NCCOc3ccc(OC)cc3)cn12	.	18µM*	-13	.	.	13µM*
O=c1cnc2cnc(N3CCOCC3)nc2n1Cc1ccc(F)cc1	-8%	?	.	-18%	.	?
CO[C@H]1/C=C\O[C@@]2(C)Oc3c(C)c(O)c4c(O)c(c(C=NN5CCN(C6CCCC6)CC5)c(O)c4c3C2=O)NC(=O)C(C)=CC=C[C@H](C)[C@H](O)[C@@H](C)[C@@H](O)[C@@H](C)[C@H](OC(C)=O)[C@H]1C	.	3.2µM*	.	.	.	5.6µM*
O=C1N=C2N(CCN3CCCCC3)c3ccccc3N2/C1=C\c1ccc([N+](=O)[O-])s1	.	?	-19	.	.	9.2µM*
Cc1cccc(OCCn2c(CCCO)nc3ccccc32)c1	-7%	-4%	-19	7%	-1%	0%
O=C(c1cc(-c2ccccc2Cl)nc2ccccc12)N1CCC1	.	?	18	.	-1%	-28%
CCSc1nc2ccccc2n1CCC(=O)O	-12%	-2%	11	10%	9%	-16%
Cc1ccc(C(=O)COC(=O)CCNS(=O)(=O)c2ccccc2F)cc1	.	-5%	20	.	0%	-19%
Cc1cc(Cl)cc(Cl)c1OCCCCN(C)C	-10%	18µM*	0	-31%	1%	?
CCOc1ccc(Nc2nc(NCC3CCCO3)c3ccccc3n2)cc1 (stereo not drawn)	?	2.9µM*	-98*	?	7.3µM*	26µM*
CCOc1cc(N2CCOCC2)c(OCC)cc1NC(=O)CN1CCc2ccccc2C1	-1%	18µM*	2	-20%	?	23µM*
CCOC(=O)C1=C(C)NC(C)=C(C(=O)OCC)C1c1ccc(C)o1	8%	?	-9	5%	-14%	?
COc1ccccc1CC1(C)C(=O)Nc2ccc(S(=O)(=O)NC3CCCCC3)cc21 (stereo not drawn)	.	?	-5	.	.	21µM*
O=C1CCCc2[nH]c(=O)c(C(=O)NCc3ccccc3)cc21	.	-19%	.	.	.	-19%
O=C1C[C@@H]2CCN3C(=O)CCC[C@@H]([C@H]23)[C@@H]1Cc1ccccc1	0%	9%	36	-11%	9%	-3%
CC(C)c1c(C(=O)Nc2ccccc2)c(-c2ccccc2)c(-c2ccc(F)cc2)n1CC[C@@H](O)C[C@@H](O)CC(=O)O	-2%	15µM*	.	47%	.	?
CCOc1ccc(-c2nc(-c3ccccc3)c(-c3ccccc3)[nH]2)cc1OCC	.	18µM*	.	.	.	21µM*
OC(CNCc1ccc(F)cc1)(c1ccc(F)cc1)c1ccc(F)cc1	-8%	?	-55*	6%	-20%	23µM*
CCC(=O)c1cn(CC(=O)Nc2ccc(F)cc2)c2ccccc12	.	-2%	10	.	.	-8%
COc1ccc(-c2csc(NC(=O)Cc3ccccc3F)n2)cc1OC	8%	26µM*	-64*	26%	16µM*	?
SMILES	Gal4-VP16 FLuc	TDP1 cell noCPT	IL-1B inflam inh	RORg inh	ELG1 repair inh	TDP1 cell CPT
CN(C)C(=O)c1ccc(NC(=O)COC(=O)Cn2cc(C(F)(F)F)ccc2=O)cc1	.	-1%	9	.	?	-6%
O=[N+]([O-])c1ccc(CSc2ccc(S(=O)(=O)N3CCCCC3)cn2)cc1	.	?	-50*	.	?	?
COc1cc(C(C(=O)NCC2CCCO2)N(C(=O)Cn2nnc3ccccc32)c2ccc(C(C)=O)cc2)ccc1O (stereo not drawn)	18%	-15%	-9	6%	?	11%
Cc1ccc(CNC(=O)CCCn2c(=O)[nH]c3ccc(Br)cc3c2=O)cc1	.	-24%	.	.	.	-30%
c1ccc(C2=NNC(=NC3CC3)SC2)cc1	13µM*	18µM*	-13	14µM*	?	?
CC(C)(C)OC(=O)CNC(=O)c1nc[nH]c1C(=O)NCc1ccc(CNC(=O)OC(C)(C)C)cc1	?	15µM*	4	?	?	18µM*
O=C(Cc1ccc(Cl)cc1)Nc1ccccc1N1CCN(C(=O)c2ccccc2)CC1	-18%	21µM*	?	-29%	?	?
COc1ccccc1C(=O)NCCC(=O)N1CCN(c2ccccc2O)CC1	.	-20%	-11	.	5%	-13%
O=C(NCC(c1cccs1)N1CCOCC1)C1CCN(S(=O)(=O)c2cccc(C(F)(F)F)c2)CC1 (stereo not drawn)	.	?	6	.	0%	?
CCOC(=O)N1CCN(C(=O)c2cc3ccc(OC)cc3[nH]2)CC1	-4%	-11%	-5	12%	26%	-28%
COc1ccc(C)cc1S(=O)(=O)NCC(c1ccco1)N1CCc2ccccc2C1 (stereo not drawn)	.	?	-10	.	1%	29µM*
Cc1cc(/C=C2\SC(=S)NC2=O)c(C)n1-c1ccccc1	?	?	26	10µM*	?	-7%
CCc1nc2ccc(C(=O)Nc3ccc(OC)c(OC)c3)cn2c1N(C)Cc1cccs1	.	?	-18	.	.	?
